According to PubChem BioAssay AID1220 (Sanford-Burnham Center for Chemical Genomics, 2008):
The whole screen tested about 190,000 compounds, of which about 1,300 (0.68%) were called active. Rule as the data show it: active = inhibition above about 50%; inactive = the rest. The full list was thinned out, with actives kept by preference.

target: Mannose-6-phosphate isomerase (Homo sapiens) (UniProt P34949); test: human PMI inhibitors, high substrate, primary screen, biochemical, fluorescence intensity, high mannose 6-phosphate (AID 1220); details: recombinant PMI enzyme, coupled fluorescence intensity; at 20 µM; stronger effect = higher value
Sequence (P34949 whole entry, looked up): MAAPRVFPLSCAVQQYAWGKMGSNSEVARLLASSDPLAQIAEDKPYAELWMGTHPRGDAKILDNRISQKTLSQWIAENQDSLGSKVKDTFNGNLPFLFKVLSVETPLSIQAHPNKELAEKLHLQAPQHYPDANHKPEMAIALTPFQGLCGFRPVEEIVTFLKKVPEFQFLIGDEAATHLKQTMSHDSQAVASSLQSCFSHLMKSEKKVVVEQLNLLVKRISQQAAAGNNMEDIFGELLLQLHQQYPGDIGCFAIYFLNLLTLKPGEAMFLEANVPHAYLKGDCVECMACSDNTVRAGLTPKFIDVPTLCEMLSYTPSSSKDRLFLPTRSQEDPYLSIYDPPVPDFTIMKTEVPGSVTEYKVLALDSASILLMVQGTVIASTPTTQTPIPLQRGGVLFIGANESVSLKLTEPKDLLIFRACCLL

SMILES	inhibition
CC(C)n1nnnc1SCC(=O)NCc1ccc2c(c1)OCO2	-4.5% (inactive)
CC(=O)N1N=C(c2cccc([N+](=O)[O-])c2)OC1c1cccc(Br)c1 (centres undefined)	4.5% (inactive)
COc1ccc(C2CC(c3ccc(OC)cc3)n3nc(N)nc3N2)cc1 (centres undefined)	10.5% (inactive)
CCOc1ccccc1NC(=O)CN(c1ccc(OC)cc1OC)S(=O)(=O)c1ccccc1[N+](=O)[O-]	-0.9% (inactive)
COc1cc(C)ccc1OCCOCCOc1cccc2ccc(C)nc12	8.5% (inactive)
O=[N+]([O-])c1ccc(N2CCN(CCO)CC2)c2ncccc12	65% (active)
N#Cc1c2c(c(NCc3cccnc3)n3c1nc1ccccc13)CCC2	11.3% (inactive)
CCOC(=O)c1ccc(CN(Cc2ccc(C)cc2)S(=O)(=O)c2cccc([N+](=O)[O-])c2)cc1	-10% (inactive)
O=C(CCCNC(=O)/C(=C\c1ccc(F)cc1)NC(=O)c1ccccc1)OCc1ccccc1	3.3% (inactive)
Cc1ccn2c(=O)cc(C)nc2c1	9% (inactive)
CCC(=O)c1ccc(N2CCN(C(=O)c3ccc(Br)cc3)CC2)c(F)c1	9.1% (inactive)
COc1ccc(CC(=O)N2CCN(c3ccccn3)CC2)cc1	8.3% (inactive)
O=[N+]([O-])c1cc(Cl)c(O)c2ncccc12	32.5% (inactive)
C=CCn1c(NC(=O)c2ccc(Br)o2)c(S(=O)(=O)c2ccccc2)c2nc3ccccc3nc21	50.8% (active)
CCn1c2ccccc2c2nc3ccccc3nc21	8.1% (inactive)
COc1ccc(C(=O)C[n+]2cn(C(F)F)c3ccccc32)c(F)c1	-11.8% (inactive)
CC1(C)CC(=O)C(C=Nc2ccc3[nH]ncc3c2)=C(O)C1	38.6% (inactive)
COc1ccc(Cn2nnnc2C(c2ccc3ncccc3c2)N2CCN(C3CCCCC3)CC2)cc1 (centres undefined)	-3.1% (inactive)
CC(C)CSc1n[nH]c(N)n1	-6.6% (inactive)
COCCN(CCOC)Cc1c(O)ccc2c3c(c(=O)oc12)CCC3	50.9% (active)
Cc1nn(C)c(C)c1NC(=O)CC12CC3CC(CC(C3)C1)C2	-1.3% (inactive)
CSc1ccc(CN2CCN(Cc3ccc([N+](=O)[O-])cc3)CC2)cc1	4% (inactive)
COc1cc(-c2nnc(COC(=O)c3cc(C)nc4ccc(C)cc34)o2)cc(OC)c1OC	13% (inactive)
O=C1NC(=S)S/C1=C/c1ccc(N2CCOCC2)o1	-14% (inactive)
O=C(N/N=C/c1c(O)ccc2ccccc12)c1cccc(C(F)(F)F)c1	8.4% (inactive)

SMILES	inhibition
O=C(O)c1ccc(NC2=C/C(=N/S(=O)(=O)c3ccccc3)c3ccccc3C2=O)cc1	-34.1% (inactive)
CNc1nc(C)c(C(=O)OCC(=O)OC)s1	-0.1% (inactive)
O=C(Oc1c(CN2CCOCC2)cc(Cl)c2cccnc12)c1ccccc1F	51.4% (active)
CC1CCC(C(C)C)C(OC(=O)COC(=O)c2cccn2C)C1 (centres undefined)	16% (inactive)
Cn1c(=O)[nH]c(=O)c2c1nc(N1CCCC1)n2CC(O)COc1ccccc1 (centres undefined)	3.3% (inactive)
O=C(/C=C/c1ccc(-c2ccccc2[N+](=O)[O-])o1)c1ccc(F)cc1	34.1% (inactive)
C/C(CC(=O)Nc1cccc(Cl)c1Cl)=N\NC(=O)c1ccccc1C	2.3% (inactive)
COc1ccc(CCNC(=O)C(=O)NCC2OCCN2S(=O)(=O)c2ccc(Br)cc2)cc1OC (centres undefined)	-12.7% (inactive)
CC(C)C(C)NC(=O)CN1C(=O)NC2(CCCc3ccccc32)C1=O (centres undefined)	-2.2% (inactive)
O=C(O)Cc1cn(Cc2ccc(F)cc2)c2ccccc12	-9.7% (inactive)
Cc1ccsc1/C=N/NC(=O)c1cc(-c2ccncc2)nc2ccccc12	-9.2% (inactive)
C=CCNC(=S)Nc1ccc2nsnc2c1	9.9% (inactive)
CCOC(=O)c1cccc(-c2ccc(C=O)o2)c1	7.1% (inactive)
O=C(Oc1c(CN2CCOCC2)cc(Cl)c2cccnc12)c1ccc(F)cc1	40.1% (inactive)
CCc1nnc(NC(=O)CN2C(=O)c3ccccc3C2=O)s1	-2.7% (inactive)
COc1ccc(N/C=C\C(=O)c2ccc(C)cc2)cc1OC	18.6% (inactive)
Cc1cccc(N)c1-c1c(C)cccc1N	5.8% (inactive)
Cc1ccc2[nH]c(=O)c(-c3nc4ccccn4c3NCc3ccco3)cc2c1	-4.9% (inactive)
CCCn1c(SCC(=O)C(C)(C)C)nc2ccccc21	-8.2% (inactive)
COc1ccc(-n2c(N)c(C(=O)NCC3CCCO3)c3nc4ccccc4nc32)c(OC)c1 (centres undefined)	45% (inactive)
CCCN(C(=O)CSc1nc2c(cnn2-c2ccccc2)c(=O)[nH]1)C1CCS(=O)(=O)C1 (centres undefined)	-13.4% (inactive)
C=CCc1cccc(C=Nc2cc(Br)ccc2O)c1O	57% (active)
CC1(C)CC(=O)C(C=Nc2ccc3c(c2)OCO3)=C(O)C1	14.2% (inactive)
CCOC(=O)c1nn(-c2ccc(C)c(C)c2)c(=O)c2c(N)scc12	54.4% (active)
